Sampled rows, rich in hits. Any-hit rate of the full collection: about 9%.
JMJD2A Tudor inh = qHTS Assay for Inhibitors of JMJD2A-Tudor Domain; Lysine-specific demethylase 4A (Homo sapiens), O75164; 390,000 compounds, 4.4% hits; Potency, µM (titrated, usually from 114 µM), actives largely listed as inhibitors; AlphaScreen JMJD2A-Tudor / H3K4me3 peptide binding; AID 504339, 2011; note: nearly all actives have a fitted effect of over 50% in size
PLK1 PBD block = qHTS for Inhibitors of PLK1-PDB (polo-like kinase 1 - polo-box domain): Primary Screen; Serine/threonine-protein kinase PLK1 (Homo sapiens), P53350; Plk1 PBD binding of FITC phosphopeptide, fluorescence polarization; Potency, µM, usual class: inhibitors; 360,000 compounds, 2.8% hits; AID 720504, 2013; note: series mostly up to about 57 µM; nearly all actives have a fitted effect of over 65% in size
Target sequence (P53350 whole entry, looked up, the tested form may be a part): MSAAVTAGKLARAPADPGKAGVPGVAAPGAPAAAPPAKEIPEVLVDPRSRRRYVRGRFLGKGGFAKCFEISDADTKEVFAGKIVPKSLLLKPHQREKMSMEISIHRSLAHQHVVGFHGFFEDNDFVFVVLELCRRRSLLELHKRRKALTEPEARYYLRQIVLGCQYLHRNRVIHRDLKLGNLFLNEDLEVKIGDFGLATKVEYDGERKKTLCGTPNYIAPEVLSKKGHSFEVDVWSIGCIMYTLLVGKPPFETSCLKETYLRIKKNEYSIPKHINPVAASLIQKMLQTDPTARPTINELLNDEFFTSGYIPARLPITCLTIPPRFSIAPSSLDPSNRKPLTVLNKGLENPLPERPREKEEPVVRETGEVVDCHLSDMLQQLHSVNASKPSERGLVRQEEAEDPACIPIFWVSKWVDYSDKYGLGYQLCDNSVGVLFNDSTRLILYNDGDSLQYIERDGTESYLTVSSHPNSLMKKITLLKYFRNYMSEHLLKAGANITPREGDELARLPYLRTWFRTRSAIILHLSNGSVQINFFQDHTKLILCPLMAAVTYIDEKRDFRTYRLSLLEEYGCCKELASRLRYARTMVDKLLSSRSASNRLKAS
12-LOX inh = Primary qHTS assay for inhibitors of human arachidonate 12S-lipoxygenase (ALOX12): Round 2 | purified 12hLO, xylenol orange hydroperoxide absorbance | Potency, µM (titrated, usually from 108 µM), most hits filed as inhibitors | 580,000 compounds, 1.1% hits | AID 1671190, 2021
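Hydroperoxide product was detected by ferrous iron/xylenol orange as the 573 to 405 nm absorbance ratio. Arachidonic acid at 40 uM (final) was turned over for 30 min at room temperature by 150 nM human 12hLO, pH 7.0 Hepes buffer, after 15 min compound preincubation.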
HP1b binding inh = HTS for Inhibitors of HP1-beta Chromodomain Interactions with Methylated Histone Tails. Chromobox protein homolog 1 (Homo sapiens), P83916. AlphaScreen HP1-beta / biotin-H3K9me3 peptide binding. Potency, µM (titrated, usually from 114 µM), hits mostly inhibitors. 390,000 compounds, 0.56% hits; note: nearly all actives have a fitted effect of over 70% in size
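HP1-beta protein (50 nM final) preincubated 30 min at room temperature with biotinylated H3(1-18)K9me3 peptide (50 nM) in PBS pH 7.4, 0.01% Tween-20, then compound added for 30 min. AlphaScreen streptavidin donor/nickel chelate acceptor beads (10 ug/mL final), 30 min dark, luminescence read.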
BAZ2B block = qHTS Assay for Inhibitors of BAZ2B | Bromodomain adjacent to zinc finger domain protein 2B (Homo sapiens), Q9UIF8 | AlphaScreen BAZ2B-H3K14Ac peptide displacement | Potency, µM (doses to about 114 µM), most hits filed as inhibitors | 360,000 compounds, 4.4% hits; note: nearly all actives have a fitted effect of over 60% in size
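AlphaScreen luminescence quantifies BAZ2B engagement of H3K14Ac peptide; the protein and biotinylated peptide are both at 50 nM final, buffer PBS pH 7.4 with 0.01% Tween-20, all steps at room temperature.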
G9a inh = qHTS Assay for Inhibitors of Histone Lysine Methyltransferase G9a | Histone-lysine N-methyltransferase EHMT2 (Homo sapiens), Q96KQ7 | G9a H3K9 monomethylation, AlphaScreen, 2 h | Potency, µM (titrated, usually from 102 µM), actives largely listed as inhibitors | 350,000 compounds, 8.8% hits | AID 504332, 2011; note: nearly all actives have a fitted effect of over 75% in size
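G9a (20 nM) preincubated 15 min RT with compounds, then 500 nM biotinylated H3K9 peptide and 20 uM SAM added; 2 h RT reaction. Monomethyl-H3K9 product detected by AlphaScreen with anti-H3K9me1 antibody, streptavidin donor and anti-rabbit IgG acceptor beads.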
A number is an active result; n = inactive; u = inconclusive; x = no result given; ! = not confirmed by another sample; [ ] = another dose, or the depositor's remark. Calls come from the whole dose curve; as a rule, active = well fitted curve in the direction sought with a large enough effect; inconclusive = small, poorly fitted or top-dose-only effect, or another doubt; inactive = no such curve, though single readings can be large; an effect the other way counts as inactive or inconclusive.

SMILES | JMJD2A Tudor inh | PLK1 PBD block | 12-LOX inh | HP1b binding inh | BAZ2B block | G9a inh
CN(CC(=O)Nc1ccc(Cl)c(C(F)(F)F)c1)C(=O)CCN1C(=O)C2CCCCC2C1=O (configuration not stated) | n | n | n | n | n | n[2.33 µM]
CCc1ccc(NC(=O)CC2C(=O)N(c3cccc(OC)c3)C(=O)N2C2CCCC2)cc1 (configuration not stated) | n | x | n | n | u | 7.9µM
CC(C)COC(=O)Nc1nnc(Cc2ccccc2)s1 | 17.8µM | u | n | n | n | n
COc1ccc(OC)c(C(=O)NC(CC(N)=O)c2ccc(NC(C)C)c([N+](=O)[O-])c2)c1 (configuration not stated) | n | n | n | n | n | u
COc1ccc2cc(CNc3ccc(OC)c(OC)c3)c(=O)n(CC(=O)Nc3ccc(C)cc3)c2c1 | n | x | n | n | n | 2.8µM
Cc1cccc(-c2cc(Nc3cccc(C(=O)N(C)Cc4ccccc4)c3)ncn2)c1 | x | x | n | x | x | x
CCCn1nnnc1NCc1ccc(N(CC)CC)cc1 | n | n | n | n | u | 15.8µM
C=CCC1NS(=O)(=O)OCC1NC(=O)OCC(Cl)(Cl)Cl (configuration not stated) | n | n | n | n | n | n
CCCCNC(=O)c1nn(-c2ccccc2OC)c(=O)c2ccccc12 | n | n | n | n | n | n[12.7 µM]
COc1ccc(NC2C[C@H]3CCCC(=O)N4CC[C@@H](C2)[C@@H]34)cc1 (some centres not stated) | x | x | x | x | x | 40µM
Cc1ccc2nc(SCc3nc4ccccc4c(=O)[nH]3)[nH]c2c1 | u | u | u | n | n | 40µM
CN1C(=S)N(c2ccccc2)C(=O)/C1=C/c1ccco1 | n | n | u | n | n | 10µM
Cc1ccc(N(C(=O)c2ccc3c(c2)OCO3)C2C=CS(=O)(=O)C2)cc1 (configuration not stated) | n | n | n | n | n | n
COc1cc(-c2cc(OC)c3c(C)oc(C)c3c(=O)c2)ccc1OC(=O)c1cccc(Cl)c1 | u | x | u | n | 79µM | n
CC(C)C(=O)NC(NC(=S)Nc1ccc(S(N)(=O)=O)cc1)C(Cl)(Cl)Cl (configuration not stated) | n | n | n | n | n | 50µM
O=C(O)c1cc2nc(-c3cccs3)cc(C(F)(F)F)n2n1 | n | n | n | n | 50µM | 71µM
COC(=O)C1CCN(C(=O)c2cc(-c3ccco3)nc3ccccc23)CC1 | 28µM | 30µM | u | u | x | x
CCN(CC)C(=O)NC1CC2CCCC(C1)N2Cc1ccccc1 (configuration not stated) | n | u | n | n | n | 2.8µM
Cc1cccc(NC(=O)CCS(=O)(=O)c2cc3c(cc2Cl)NC(=O)CO3)c1 | 15.8µM | 11.9µM | n | n | n | n
CCN(CCCNC(=O)c1ccc(N2CCCC2=O)cc1)c1cccc(C)c1 | n | n | n | n | n | 28µM
CCCNC(=O)C1CCN(c2nnc(-n3cccc3CNc3ccc(OCC)cc3)s2)CC1 | x | x | n | x | x | x
O=C(CNc1ccccc1)N/N=C/c1c(O)ccc2ccccc12 | n | n | u | n | n | n
Cc1oc(/C=N/NS(=O)(=O)c2ccccc2)cc1Br | n | n | n | n | n | 16µM
COc1ccccc1N1C(=O)CC1(C#N)c1ccc(OCc2ccccc2)cc1 (configuration not stated) | n | n | n | n | n | n
CCOc1ccc(NS(=O)(=O)c2ccc3c(c2)N(C(C)=O)CCS3)cc1 | u | 26.7µM | n | n | n | n
SMILES | JMJD2A Tudor inh | PLK1 PBD block | 12-LOX inh | HP1b binding inh | BAZ2B block | G9a inh
CC[N+]1(CC)CC2CCC(C)(C1)C2(C)C (configuration not stated) | u | n | 44.7µM | n | n | u
Cc1cccc(C(=O)N2CCC(=O)N([C@H](COCc3cccc(Cl)c3)Cc3ccccc3)CC2)c1 | x | n | u | x | x | n
CCOC(=O)C1CCN(C(=S)Nc2ccc(C)cc2)CC1 | n | n | n | n | n | n
O=C1NC(=S)S/C1=C\c1ccc(SCc2ccco2)o1 | 6.31µM | 2.99µM | x | 11.2µM | 17.8µM | 10µM
COc1ccc(N(CC(=O)NCC(C)C)S(=O)(=O)c2ccccc2)cc1 | u | 19µM | n | n | n | n
NC(=O)C1CCN(c2nc(-c3cccnc3)cs2)CC1 | 79.4µM | x | u | n | n | n[12.7 µM]
CCOc1c(C)cc(-c2ncccc2O)cc1C | 89µM! | n | n | n | n | n
C=CCC1(O)CC(c2ccco2)NC(c2ccco2)C1CCC (configuration not stated) | 4.5µM | n | u | u | 50µM | 32µM
Cc1cc(C)c(C#N)c(OCC(=O)c2ccccc2)n1 | n | n | n | n | n | n
Cc1ccccc1OCCn1c(=S)[nH]c2c(N)ncnc21 | 7.08µM | n | u | u | n | 1.78µM
O=C(Cc1ccc(N(Cc2ccccc2)C(=O)c2ccco2)cc1)NCc1ccc(F)cc1 | x | x | n | x | x | x
CCCC1=[N+](CC(C)=O)CCn2c(C)ccc21 | n | u | n | n | n | 32µM
COCCN1C(=O)c2ccccc2C(C(=O)NCCc2c[nH]c3ccccc23)C12CCCC2 (configuration not stated) | x | x | n | x | x | x
Cc1ccc(CN2CCNC(=O)C2CC(=O)O)cc1 (configuration not stated) | n | n | n | n | n | 16µM
O=C(CCN1C(=O)/C(=C\c2ccccc2F)SC1=S)Nc1ccc(C(=O)O)c(O)c1 | x | x | u | x | u | 79µM
c1ccc(-c2nc3ccccc3nc2N2CCOCC2)cc1 | n | n | u | n | n | n
CCc1ccccc1NC(=O)CSc1ncc(S(=O)(=O)c2ccccc2)c(N)n1 | n | x | n | n | n | 13µM
NC(=O)c1nn(CC(=O)NCCc2ccccc2)c(=O)c2ccccc12 | x | x | n | x | x | x
COc1cccc2c1C1COC3C4CC(C(=O)O)C(C(C2)N13)N4C (configuration not stated) | 13µM | n | u | n | x | x
N#C/C(=C\c1sc(N2CCOCC2)nc1-c1ccccc1)C(=O)Nc1cccc2ccccc12 | x | x | x | x | n | n
COc1ccc(C)cc1NC(=O)C(NS(=O)(=O)c1cccs1)c1ccccc1 (configuration not stated) | n | x | n | n | n | n
CCNC(=O)OCCC12CC3CC(CC(C3)C1)C2 | n | n | n | n | n | n
Cc1nnc(SC(C)C(=O)NCC2CCCO2)s1 (configuration not stated) | n | n | n | n | n | n
